# Experimental data: article PMC5540273 (PLoS ONE, 2017)
# Experiments:
# Settings in all cases: concentration: 1 μM, replicates: in singlicate; n = 1
# PHKG1 = system: PHKG1
# PHKG2 = system: PHKG2
# PIK3C2B = system: PIK3C2B
# PIK3C2G = system: PIK3C2G
# PIK3CA = system: PIK3CA
# PIK3CB = system: PIK3CB
# PIK3CD = system: PIK3CD
# PIK3CG = system: PIK3CG
# PIK4CB = system: T1, PIK4CB
# T1 construct: gene PI4KB
# PIKFYVE = system: PIKFYVE
# 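Also: KINOMEscan kinase panel screen.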
Structure (SMILES),%Inh (PHKG1),%Inh (PHKG2),%Inh (PIK3C2B),%Inh (PIK3C2G),%Inh (PIK3CA),%Inh (PIK3CB),%Inh (PIK3CD),%Inh (PIK3CG),%Inh (PIK4CB),%Inh (PIKFYVE)
COc1ccc(C2=C(Nc3cccc(C(=O)O)c3)C(=O)NC2=O)cc1 [SB-390765],0%,0%,23%,21%,0%,40%,16%,27%,22%,0%
Cc1ccc(-c2cc(-c3c[nH]nc3-c3ccccn3)ccn2)cc1 [GW684088],0%,27%,0%,1%,2%,8%,1%,4%,2%,30%
Fc1cc(Cl)ccc1Nc1ccnc2cc(I)ccc12 [GW551191],0%,0%,0%,0%,0%,0%,0%,0%,0%,0%
Fc1cccc(COc2nnc(-c3ccc4c(c3)CCO4)o2)c1,0%,0%,0%,0%,0%,14%,17%,7%,0%,24%
Cl.c1ccc(-c2n[nH]cc2-c2ccnc(-c3ccc(CN4CCOCC4)cc3)c2)nc1 [GW776245],0%,14%,16%,0%,0%,0%,0%,33%,0%,0%
Cc1cccc(-c2nc(Nc3ccc4[nH]ncc4c3)c3ccccc3n2)n1 [GW857175],0%,16%,8%,43%,0%,7%,18%,0%,23%,85%
COc1cc2ncn(-c3cc(OCC4CCCO4)c(C(N)=O)s3)c2cc1OC (stereo not drawn) [GSK204607],0%,3%,0%,0%,0%,0%,0%,19%,0%,0%
Cc1cc(N2Cc3ccccc3C2)nc(Nc2ccc(S(=O)(=O)N3CCOCC3)cc2)n1.Cl [GSK1669917],14%,0%,0%,0%,0%,0%,0%,48%,100%,0%
Cc1nnc(-c2ccc3occ(-c4ccc(S(C)=O)cc4)c3c2)[nH]1 (stereo not drawn),15%,16%,3%,17%,9%,28%,0%,5%,0%,17%
Cl.O=C(Nc1cccc(-c2nn3ncccc3c2-c2ccnc(Nc3cccnc3)n2)c1)c1c(F)cccc1F [GSK312879],8%,18%,0%,0%,0%,0%,0%,0%,11%,52%
Cc1cccc(-c2nc(Nc3cccc(C(N)=O)c3)c3ccccc3n2)n1 [GW876019],0%,8%,0%,44%,0%,0%,48%,0%,0%,16%
Cc1ccc(C(=O)Nc2ccc(Nc3ccnc4cc(-c5ccccn5)ccc34)cc2O)cc1.Cl [GW440146],0%,0%,0%,0%,0%,0%,100%,0%,0%,4%
O=C1NC(=O)C(N2CCc3ccccc32)=C1c1ccccc1Cl [SB-373598],0%,23%,1%,0%,0%,0%,10%,12%,0%,0%
COc1cc2ncnc(Nc3ccc4nc(-c5ccccc5)[nH]c4c3)c2cc1OC.Cl [GW282450],0%,6%,0%,0%,0%,0%,0%,0%,0%,0%
CC(C)(C)c1ccc(C(=O)Nc2cn3cc(Cl)ccc3n2)cc1,0%,0%,0%,0%,0%,0%,0%,0%,0%,4%
O=C(Nc1n[nH]c2nc(-c3nccs3)c(Br)cc12)C1CCCC1 [SB-742609],0%,0%,0%,0%,0%,0%,0%,0%,0%,0%
Nc1ncnc2[nH]c(-c3ccccc3)nc12 [AH5015],0%,0%,0%,0%,0%,0%,0%,0%,37%,8%
Cc1cccc(-c2cc(Nc3ccncc3)c3ccccc3n2)n1 [GSK223675],0%,1%,4%,0%,7%,0%,0%,7%,21%,23%
